Measurements published in PubChem BioAssay AID1159580 (chemical genetic matrix, 2015).
“And” between values parts separate entries of the source, which are not always exact repeats. Identical values can stand only once. The campaign covered roughly 5,500 compounds. About 2,000 (36%) were called active. Roughly 18% stayed inconclusive and do not appear here. Rule as the data show it: active = normalized growth mostly below about 0.91 (no sharp cut-off); inconclusive = no clear call, values can overlap the other calls; inactive = mostly above about 0.92. This is one part of the list.

Assay: chemical genetic growth profiling, strain panel (AID 1159580);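 also: tested at 20 µM; growth read once vehicle control cultures reached saturation at 30 °C; 1 = growth at the plate median or of vehicle wells; lower values mean less growth of the strain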
Conditions: growth OD

Measured: normalized growth

NC(N)=Nc1nc(CSCCC(N)=NS(N)(=O)=O)cs1
inactive: S. cerevisiae deletion strains, locus YKL009W, strain mrt4, stronger effect = lower value 1.04 | S. cerevisiae deletion strains, locus YKL068W, stronger effect = lower value 1.01 | S. cerevisiae deletion strains, locus YKL085W, strain MDH1 (second series), stronger effect = lower value 0.987 | S. cerevisiae deletion strains, locus YKL085W, strain MDH1, stronger effect = lower value 0.987 | S. cerevisiae deletion strains, locus YKL160W, strain elf1, stronger effect = lower value 0.974 | S. cerevisiae deletion strains, locus YKL190W, strain CNB1, stronger effect = lower value 1 | S. cerevisiae deletion strains, locus YKR001C, strain vps1, stronger effect = lower value 1.01 | S. cerevisiae deletion strains, locus YKR026C, strain gcn3, stronger effect = lower value 0.981 | S. cerevisiae deletion strains, locus YKR091W, strain srl3, stronger effect = lower value 0.97 | S. cerevisiae deletion strains, locus YLL001W, strain dnm1, stronger effect = lower value 0.933 | S. cerevisiae deletion strains, locus YLL026W, stronger effect = lower value 0.992 | S. cerevisiae deletion strains, locus YLL041C, strain sdh2, stronger effect = lower value 0.995 | S. cerevisiae deletion strains, locus YLR027C, strain aat2, stronger effect = lower value 0.987 | S. cerevisiae deletion strains, locus YLR039C, strain RIC1, stronger effect = lower value 0.979 | S. cerevisiae deletion strains, locus YLR058C, strain SHM2, stronger effect = lower value 1.02 | S. cerevisiae deletion strains, locus YLR102C, strain apc9, stronger effect = lower value 1.01 | S. cerevisiae deletion strains, locus YLR113W, strain HOG1, stronger effect = lower value 0.97 | S. cerevisiae deletion strains, locus YLR221C, strain rsa3, stronger effect = lower value 0.99 | S. cerevisiae deletion strains, locus YLR258W, strain gsy2, stronger effect = lower value 0.998 | S. cerevisiae deletion strains, locus YLR262C, strain YPT6 (second series), stronger effect = lower value 0.961 | S. cerevisiae deletion strains, locus YLR262C, strain YPT6, stronger effect = lower value 0.979 | S. cerevisiae deletion strains, locus YLR268W, strain sec22, stronger effect = lower value 1.05 | S. cerevisiae deletion strains, locus YLR320W, strain mms22, stronger effect = lower value 1.01 | S. cerevisiae deletion strains, locus YLR330W, strain CHS5, stronger effect = lower value 0.996 | S. cerevisiae deletion strains, locus YLR342W, strain FKS1 (second series), stronger effect = lower value 1.02 | S. cerevisiae deletion strains, locus YLR342W, strain FKS1, stronger effect = lower value 0.983 | S. cerevisiae deletion strains, locus YLR357W, strain rsc2, stronger effect = lower value 1.04 | S. cerevisiae deletion strains, locus YLR370C, strain arc18, stronger effect = lower value 0.972 | S. cerevisiae deletion strains, locus YLR371W, strain rom2, stronger effect = lower value 1.01 | S. cerevisiae deletion strains, locus YLR384C, strain iki3, stronger effect = lower value 0.963 | S. cerevisiae deletion strains, locus YLR418C, strain cdc73, stronger effect = lower value 0.999 | S. cerevisiae deletion strains, locus YML016C, strain PPZ1, stronger effect = lower value 0.997 | S. cerevisiae deletion strains, locus YML032C, strain rad52, stronger effect = lower value 1.02 | S. cerevisiae deletion strains, locus YML120C, strain ndi1, stronger effect = lower value 0.977 | S. cerevisiae deletion strains, locus YML124C, strain tub3, stronger effect = lower value 1 | S. cerevisiae deletion strains, locus YMR058W, strain fet3, stronger effect = lower value 0.991 | S. cerevisiae deletion strains, locus YMR078C, strain ctf18, stronger effect = lower value 1.02 | S. cerevisiae deletion strains, locus YMR125W, strain sto1, stronger effect = lower value 0.956 | S. cerevisiae deletion strains, locus YMR129W, stronger effect = lower value 0.99 | S. cerevisiae deletion strains, locus YMR205C, strain PFK2, stronger effect = lower value 0.988 | S. cerevisiae deletion strains, locus YMR223W, strain ubp8, stronger effect = lower value 1.01 | S. cerevisiae deletion strains, locus YMR231W, strain pep5, stronger effect = lower value 0.971 | S. cerevisiae deletion strains, locus YMR263W, strain SAP30, stronger effect = lower value 1.01 | S. cerevisiae deletion strains, locus YMR307W, strain GAS1, stronger effect = lower value 0.95 | S. cerevisiae deletion strains, locus YNL067W, strain RPL9B, stronger effect = lower value 1.01 | S. cerevisiae deletion strains, locus YNL071W, strain lat1, stronger effect = lower value 0.996 | S. cerevisiae deletion strains, locus YNL128W, strain TEP1, stronger effect = lower value 1.01 | S. cerevisiae deletion strains, locus YNL153C, strain GIM3, stronger effect = lower value 1.01 | S. cerevisiae deletion strains, locus YNL175C, strain NOP13, stronger effect = lower value 1.01 | S. cerevisiae deletion strains, locus YNL183C, strain NPR1, stronger effect = lower value 0.931 | S. cerevisiae deletion strains, locus YNL197C, strain WHI3, stronger effect = lower value 1.01 | S. cerevisiae deletion strains, locus YNL209W, strain ssb2, stronger effect = lower value 0.993 | S. cerevisiae deletion strains, locus YNL224C, strain SQS1, stronger effect = lower value 0.986 | S. cerevisiae deletion strains, locus YNL233W, strain BNI4, stronger effect = lower value 1.01 | S. cerevisiae deletion strains, locus YNL248C, strain rpa49, stronger effect = lower value 0.994 | S. cerevisiae deletion strains, locus YNL250W, strain rad50, stronger effect = lower value 1 | S. cerevisiae deletion strains, locus YNL271C, strain bni1, stronger effect = lower value 1.01 | S. cerevisiae deletion strains, locus YNL298W, strain CLA4, stronger effect = lower value 1.02 | S. cerevisiae deletion strains, locus YNL307C, strain MCK1, stronger effect = lower value 1.01 | S. cerevisiae deletion strains, locus YNL322C, strain KRE1 (second series), stronger effect = lower value 0.963 | S. cerevisiae deletion strains, locus YNL322C, strain KRE1, stronger effect = lower value 1 and 1.01 | S. cerevisiae deletion strains, locus YNR049C, strain mso1, stronger effect = lower value 0.972 | S. cerevisiae deletion strains, locus YNR052C, strain pop2, stronger effect = lower value 1.02 | S. cerevisiae deletion strains, locus YOL006C, strain TOP1, stronger effect = lower value 1.06 | S. cerevisiae deletion strains, locus YOL012C, strain htz1 0.851 | S. cerevisiae deletion strains, locus YOL147C, strain pex11, stronger effect = lower value 1.01 | S. cerevisiae deletion strains, locus YOR001W, strain rrp6, stronger effect = lower value 0.972 | S. cerevisiae deletion strains, locus YOR061W, strain CKA2, stronger effect = lower value 1 | S. cerevisiae deletion strains, locus YOR069W, strain VPS5, stronger effect = lower value 1.01 | S. cerevisiae deletion strains, locus YOR070C, strain gyp1, stronger effect = lower value 0.982 | S. cerevisiae deletion strains, locus YOR080W, strain dia2, stronger effect = lower value 0.97 | S. cerevisiae deletion strains, locus YOR083W, strain WHI5 (second series), stronger effect = lower value 0.992 | S. cerevisiae deletion strains, locus YOR083W, strain WHI5, stronger effect = lower value 0.965 | S. cerevisiae deletion strains, locus YOR106W, strain vam3, stronger effect = lower value 0.96 | S. cerevisiae deletion strains, locus YOR136W, strain idh2, stronger effect = lower value 1 | S. cerevisiae deletion strains, locus YOR144C, strain elg1, stronger effect = lower value 1.01 | S. cerevisiae deletion strains, locus YOR184W, strain ser1, stronger effect = lower value 1 | S. cerevisiae deletion strains, locus YOR231W, strain MKK1, stronger effect = lower value 0.959 | S. cerevisiae deletion strains, locus YOR265W, strain rbl2, stronger effect = lower value 0.986 | S. cerevisiae deletion strains, locus YOR270C, strain vph1, stronger effect = lower value 0.966 | S. cerevisiae deletion strains, locus YOR290C, strain snf2, stronger effect = lower value 1 | S. cerevisiae deletion strains, locus YOR316C, strain cot1, stronger effect = lower value 1 | S. cerevisiae deletion strains, locus YPL051W, strain arl3, stronger effect = lower value 0.99 | S. cerevisiae deletion strains, locus YPL055C, strain LGE1, stronger effect = lower value 0.97 | S. cerevisiae deletion strains, locus YPL078C, strain atp4, stronger effect = lower value 0.968 | S. cerevisiae deletion strains, locus YPL106C, strain sse1, stronger effect = lower value 0.999 | S. cerevisiae deletion strains, locus YPL240C, strain hsp82, stronger effect = lower value 1 | S. cerevisiae deletion strains, locus YPL241C, strain CIN2, stronger effect = lower value 0.997 and 1.01 | S. cerevisiae deletion strains, locus YPL256C, strain CLN2, stronger effect = lower value 0.961 | S. cerevisiae deletion strains, locus YPR119W, strain clb2, stronger effect = lower value 1 | S. cerevisiae deletion strains, locus YPR141C, strain kar3, stronger effect = lower value 1 | S. cerevisiae deletion strains, locus YPR163C, strain tif3, stronger effect = lower value 1.02 | S. cerevisiae deletion strains, locus YPR167C, strain met16, stronger effect = lower value 1.01 | S. cerevisiae deletion strains, strain wtn01, stronger effect = lower value 1.02 | S. cerevisiae strains, strain wild type, stronger effect = lower value 1
